# Measured potencies and affinities stand elsewhere. The source made the active and inactive calls.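 How the source made its calls: active means TRPC4 ion channel inhibited over 30% at some tested dose, with a fitted dose response curve; inactive means no inhibition or no dose response curve.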
# Biological target: Short transient receptor potential channel 4 (Mus musculus) (UniProt Q9QUQ5)
# Assay: potency of mouse TRPC4 calcium flux blockers – cell-based, HEK293 TRPC4/mu-opioid, DAMGO stimulus, Fluo-4, dose response (AID 492994)
# Sequence of Short transient receptor potential channel 4 (Mus musculus) (Q9QUQ5 whole entry, looked up): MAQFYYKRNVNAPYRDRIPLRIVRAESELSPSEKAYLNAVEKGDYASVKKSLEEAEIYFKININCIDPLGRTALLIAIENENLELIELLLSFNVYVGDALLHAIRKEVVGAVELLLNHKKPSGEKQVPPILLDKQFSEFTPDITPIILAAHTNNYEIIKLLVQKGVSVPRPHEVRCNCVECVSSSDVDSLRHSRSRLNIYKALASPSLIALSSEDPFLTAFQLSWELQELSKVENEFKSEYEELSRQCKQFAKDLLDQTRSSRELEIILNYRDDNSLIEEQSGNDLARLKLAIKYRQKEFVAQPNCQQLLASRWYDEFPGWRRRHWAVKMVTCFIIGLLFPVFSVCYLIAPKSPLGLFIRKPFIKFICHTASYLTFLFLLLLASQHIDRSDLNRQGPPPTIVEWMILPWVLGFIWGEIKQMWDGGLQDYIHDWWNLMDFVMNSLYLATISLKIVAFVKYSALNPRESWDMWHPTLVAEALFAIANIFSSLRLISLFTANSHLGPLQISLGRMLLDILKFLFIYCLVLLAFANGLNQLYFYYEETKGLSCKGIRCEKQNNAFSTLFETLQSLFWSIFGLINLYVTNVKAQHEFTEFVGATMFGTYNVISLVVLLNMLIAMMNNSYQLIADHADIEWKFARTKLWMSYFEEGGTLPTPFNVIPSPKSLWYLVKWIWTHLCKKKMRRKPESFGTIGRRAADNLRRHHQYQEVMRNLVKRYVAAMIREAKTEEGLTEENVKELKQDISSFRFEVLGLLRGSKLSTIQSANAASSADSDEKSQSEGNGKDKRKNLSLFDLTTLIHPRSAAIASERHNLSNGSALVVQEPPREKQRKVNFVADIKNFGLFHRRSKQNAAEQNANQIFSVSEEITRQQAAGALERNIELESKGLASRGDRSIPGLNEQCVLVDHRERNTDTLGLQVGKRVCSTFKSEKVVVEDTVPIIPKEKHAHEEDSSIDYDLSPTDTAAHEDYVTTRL
row,SMILES,outcome
1,Cc1cc(N2CCNCC2)nc2ccccc12,inactive
2,Cc1cc(N2CCN(C)CC2)nc2ccccc12,inactive

# Source: PubChem BioAssay AID492994 (Johns Hopkins Ion Channel Center, 2010)
